Pol iota inh – blocks human DNA polymerase iota activity; Q9UNA4; Pol iota fluorescent replication assay, 10 min; Potency, µM (series often up to 115 µM), inactives show top-dose activity, negative = inhibition, usual class: inhibitors; hit rate 1% among 390,000
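Pol iota at 10 nM preincubated 15 min with compounds at room temperature; reaction started with fluorescent substrate, 50 nM final. Fluorescence read kinetically at 0 and 10 min; buffer-only wells as negative control.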
POLB inh – blocks human DNA polymerase beta activity; P06746; Pol beta primer extension/strand displacement, fluorescence kinetic; Potency, µM (titrated, usually from 114 µM), for the others: at the top dose activity change, negative = inhibition, actives largely listed as inhibitors; hit rate 1.3% among 340,000; AID 485314; further: on the % scale 0 is the no-effect control and ±100 the full control effect
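Values derive from four-parameter Hill fits of normalized kinetic data: reads at 0 and 10 min following addition of 50 nM substrate to 10 nM Pol beta preincubated 15 min with compound.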
Pol kappa inh-1 – DNA polymerase kappa (human) inhibition; purified Pol kappa, fluorescent DNA synthesis assay, 10 min; Potency, µM (titrated, usually from 107 µM), for the others: at the top dose activity, negative = inhibition, usual class: inhibitors; hit rate 0.53% among 400,000; AID 588579; further: on the % scale 0 is the no-effect control and ±100 the full control effect
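50 nM final substrate added after 15 min RT preincubation of 10 nM Pol kappa with compound; fluorescence read at 0 and 10 min.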
FEN1 inh – human FEN1 inhibition | Recombinant FEN1 flap cleavage, fluorescence, 15 min | P39748 | hit rate 0.35% among 390,000 | Potency, µM (doses to about 114 µM), inactives show at the highest dose activity change, negative = inhibition, hits mostly inhibitors | AID 588795; further: on the % scale 0 is the no-effect control and ±100 the full control effect; nearly all actives have a fitted effect of over 65% in size
Target sequence (P39748 whole entry, looked up): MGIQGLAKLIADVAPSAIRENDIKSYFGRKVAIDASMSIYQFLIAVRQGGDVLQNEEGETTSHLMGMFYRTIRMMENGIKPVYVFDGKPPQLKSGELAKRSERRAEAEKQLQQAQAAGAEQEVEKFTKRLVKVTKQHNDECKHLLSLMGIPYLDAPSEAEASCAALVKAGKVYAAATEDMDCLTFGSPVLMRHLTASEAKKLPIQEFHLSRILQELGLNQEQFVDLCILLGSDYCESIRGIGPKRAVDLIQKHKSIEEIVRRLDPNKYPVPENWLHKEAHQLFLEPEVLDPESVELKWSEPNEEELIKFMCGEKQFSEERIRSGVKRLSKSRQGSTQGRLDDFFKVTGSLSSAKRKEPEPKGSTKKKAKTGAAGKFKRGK
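With each library titrated from low to high concentration, compounds met 10 nM FEN1 for 15 min at room temperature before 50 nM substrate was added; readings at 0 and 15 min fed four-parameter Hill curve fits.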
Pol eta inh-1 – blocks human DNA polymerase eta activity. Q9Y253. recombinant Pol eta, fluorescent DNA replication assay. Potency, µM (highest dose often 114 µM), for the others: at the highest dose activity change, negative = inhibition, usual class: inhibitors. hit rate 1.2% among 390,000. AID 588591; further: on the % scale 0 is the no-effect control and ±100 the full control effect
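Fluorescent replication assay: 50 nM final substrate added after a 15 min room-temperature compound preincubation with 10 nM enzyme. Signal taken at 0 min and again at 10 min.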
WRN helicase inh – inhibitors of human WRN helicase. Q14191. WRN helicase unwinding, fluorescent forked duplex, kinetic. Potency, µM (top dose mostly 114 µM), for the others: at the top dose activity change, negative = inhibition, most hits filed as inhibitors. hit rate 0.46% among 360,000. AID 651768; further: on the % scale 0 is the no-effect control and ±100 the full control effect; nearly all actives have a fitted effect of over 55% in size
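Kinetic red-fluorescence monitoring (525/598 nm) tracks WRN helicase activity after 100 nM fluorophore-quencher forked duplex and 2 mM ATP are added to 20 nM enzyme pretreated 15 min at room temperature with compound.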
Pol kappa inh-2 – Pol kappa (human) inhibition, cherry-pick confirmation; shares compounds with Pol eta inh-1; purified Pol-kappa, fluorescent strand-displacement substrate; Potency, µM, hits mostly inhibitors; hit rate 76% among 920; AID 720501
Pol eta inh-2 – confirmation of human DNA polymerase eta inhibitors; shares compounds with Pol eta inh-1; Pol eta primer extension, TAMRA/BHQ fluorescence, 10 min; Potency, µM, most hits filed as inhibitors; hit rate 64% among 2,600; AID 720502
Numbers without * were called inactive; ? = inconclusive; / = no result shown; [ ] = remark or other dose. Hits are enriched below; roughly 2.4% of the tested compounds scored in any of these assays. The call rests on the fitted dose curve; in most records, active means well fitted curve in the direction sought with a large enough effect; inconclusive means small, poorly fitted or top-dose-only effect, or another doubt; inactive means no such curve, though single readings can be large; an effect the other way counts as inactive or inconclusive. Potency means the concentration at half of the fitted maximal effect.

SMILES	Pol iota inh	POLB inh	Pol kappa inh-1	FEN1 inh	Pol eta inh-1	WRN helicase inh	Pol eta inh-2	others
CCCCCC(=O)Nc1cccc(C2=NOC3(C2)C[C@H](C(N)=O)N(C(=O)c2ccccc2)C3)c1 (some centres not stated)	?	2%	-15%	11%	-7%	-4%	/
C#Cc1ccc([C@H]2C=C(C(=O)O)O[C@@H](OCCCCO)C2)cc1	50µM*	/	?	8%	20µM*	-21%	/	Pol kappa inh-2=?
O=C(N/N=C\c1ccco1)c1cncc(Br)c1	/	-22%	/	/	/	/	/
O=C(COC(=O)C1CCCC1)Nc1ncc(Cl)cc1Cl	?	/	?	1%	16µM*	-34%	?
COc1ccccc1NC(=O)C(=N\O)/C(C)=N/O	?	45µM*	?	-13%	14µM*	-36%	85*
O=C(Cc1ccc(S(=O)(=O)N2CCOCC2)s1)NC1CCCCC1	45µM*	/	?	-6%	20µM*	-29%	?
CCCCOC(=O)C1=C(C)NC(=O)NC1c1ccccc1 (configuration not stated)	-11%	1%	-9%	-10%	-5%	-7%	/
c1ccc2c(c1)OCC(c1nnc3sc(-c4cnccn4)nn13)O2 (configuration not stated)	?	4%	-22%	15%	89µM*	-18%[57.1 µM]	?
Cc1ccc(S(=O)(=O)N2CCN(C(=O)c3cc4c(s3)CCCC4)CC2)cc1	-8%	/	-1%	17%	-19%	-3%	/
COc1ccc(Cl)cc1S(=O)(=O)N1CCN(C(=O)c2cc(-c3ccc(Br)cc3)n[nH]2)CC1	11%	-1%	-1%	9%	-8%	/	/
CCC(=O)N1CCCC1(C)C(=O)Nc1cccc(Oc2ccccc2)c1 (configuration not stated)	/	/	/	/	/	3%	/
Cc1cc(C(=O)CCl)c(C)n1Cc1ccco1	?	?	-21%	-3%	?	-13%	/
O=C(O)c1cc(S(=O)(=O)N2CCN(S(=O)(=O)c3ccc4ccccc4c3)CC2)ccc1Br	?	/	-36%	-10%	18µM*	-11%[11.6 µM]	48*	Pol kappa inh-2=17*
CCOC(=O)C(=O)Nc1nc(-c2ccc3c(c2)CCN3C(=O)C2CC2)c(C)s1	-11%	-6%	-3%	-3%	14µM*	1%	?
CCn1c(SCC(=O)c2ccc(O)c(O)c2)nnc1-c1ccc(C)cc1	-51%	-46%	28µM*	-5%	10µM*	13µM*	60*	Pol kappa inh-2=?
CCOc1ccc(NC(=O)c2sc3nc4c(c(-c5ccc(OC)cc5)c3c2N)C(=O)CC(C)(C)C4)cc1	31%	14%	0%	-8%	/	/	/
Cc1cc(=O)oc2cc(OCc3ccc(C(=O)N4CCN(c5ccc([N+](=O)[O-])cc5)CC4)cc3)ccc12	-13%	14%	-6%[60.1 µM]	17%	15%	-8%	/
O=C(COc1ccccc1Cl)Nc1ccc(OCc2cc(=O)n3ccsc3n2)cc1	31%	31%	-8%	-7%	-9%	/	/
C#CCOCCOCCOCCNc1nc(N2CCOCC2)nc(N2CCN(C(=O)Cn3cc(CCCN=C(N)N)nn3)CC2)n1	-16%	-6%	2%	-1%	1%	1%	/
Cc1cc(/C=C(/C#N)c2nc3ccccc3[nH]2)c(C)n1-c1ccccc1C(=O)O	11µM*	20µM*	?	-6%	18µM*	?	38*	Pol kappa inh-2=17*
O=C1c2cccc3cccc(c23)C(=O)N1c1ccc2ncccc2c1	?	32µM*	?	?	?	79µM*	/	Pol kappa inh-2=?
Cc1ccccc1-n1c(=O)/c(=C\c2ccco2)s/c1=C(/C#N)C(=O)Nc1ccccc1	-2%	12%	-31%	11%	-3%	-13%	/
COc1ccccc1/C=C1\SC(=S)N(CCC(=O)Nc2ccc(C(=O)O)c(O)c2)C1=O	?	79µM*	-34%	?	35µM*	-11%[11.6 µM]	?	Pol kappa inh-2=?
COc1cc(Br)c(C(=O)c2nccc3cc(OC)c(OC)cc23)cc1OC	1.8µM*	-2%	9%	-23%	79µM*	-12%[11.6 µM]	?
COc1ccccc1C(CNC(=O)c1ccc(NS(=O)(=O)c2ccc(C(C)=O)cc2)cc1)N1CCCC1 (configuration not stated)	32µM*	/	?	-6%	16µM*	-13%[11.6 µM]	?
SMILES	Pol iota inh	POLB inh	Pol kappa inh-1	FEN1 inh	Pol eta inh-1	WRN helicase inh	Pol eta inh-2	others
O=C(O)c1c2c(nc3ccc(S(=O)(=O)N4CCC(C(=O)NC5CCCCCC5)CC4)cc13)CCCC2	?	40µM*	79µM*	-8%	20µM*	-8%[11.6 µM]	?
COC/C=C/C1=CC2=CC(=O)C(C)(OC(=O)C3CCCC3)C(=O)C2=CO1 (configuration not stated)	?	40µM*	50µM*	40µM*	20µM*	79µM*	48*
COc1ccc(C2=NN(c3nc(-c4ccccc4)c(CC(=O)O)s3)C(c3ccco3)C2)cc1 (configuration not stated)	?	22µM*	?	6%	28µM*	?	?	Pol kappa inh-2=15*
O=C(Nc1nc(-c2ccco2)c(-c2ccco2)s1)c1c(F)cccc1Cl	-35%	/	?	-21%	?	-15%	/
O=C(Nc1nc(-c2ccco2)c(-c2ccco2)s1)c1cnccn1	50µM*	/	?	-9%	?	-17%[11.6 µM]	76*
CN(C)C(=O)COc1ccccc1C(=O)OCC(=O)Nc1ccc(Oc2ccc(Br)cc2)cc1	11%	/	-13%	-17%	/	/	/
CN1CCN(CCCNc2nc3ccccc3c3nc(-c4ccccc4)nn23)CC1	18%	/	-2%	?	9%	2%	/
Cc1nnc(SCC2=C(C(=O)O)N3C(=O)C(NC(=O)c4cc(F)c(F)cc4Cl)C3SC2)s1 (configuration not stated)	?	?	?	-1%	20µM*	-6%[11.6 µM]	34*
COc1cc(OC)c(NC(=O)CN(C)S(=O)(=O)c2ccc3[nH]c(=O)oc3c2)cc1Cl	-5%	?	?	-23%	22µM*	-7%	?	Pol kappa inh-2=42*
O=C1c2ccc(Oc3ccc([N+](=O)[O-])cc3)cc2C(=O)N1CCO	174%	34%	-3%	1%	-18%	6%	/
CC(C)S(=O)(=O)C1=NSC2=NC(=O)/C(=C\c3ccc(-c4cccc(C(=O)O)c4)o3)C(=N)N21	5.6µM*	32µM*	28µM*	22µM*	7.9µM*	?	30*	Pol kappa inh-2=17*
COc1ccc(OC)c(C(=O)COC(=O)CNC(=O)C2CCCCC2)c1	6%	6%	-9%	-2%	2%	8%	/
COc1cccc2c1Oc1ncccc1N(c1ccc(C(=O)NCc3ccccc3C)s1)C2	17%	2%	-7%	-3%	-9%	/	/
CC1=NN2C(=N)/C(=C\c3cc(C)n(-c4cccc(C)c4)c3C)C(=O)N=C2S1	-22%[58.9 µM]	0%	-10%	-5%	-18%	-19%	/

High-throughput results: PubChem, National Center for Advancing Translational Sciences (NCATS)
